# Experimental data: PubChem BioAssay (Tox21)
# Where “and” joins values, the source holds several entries; their conditions need not be identical. Equal entries are not always repeated. Records with an inconclusive call do not appear. Where a call stands in place of a potency, no number is given. Where a structure was tested more than once in an assay, its records may differ in their call. Calls of active or inactive are those of the source. The call rests on the fitted dose curve; in most records, active means well fitted cell-killing curve with a large enough effect in the repeat runs; inconclusive means weak or mixed curves, or effect the other way; inactive means no such curve, though single readings can be large or run the other way.
# Test: qHTS assay to identify small molecule agonists of the farnesoid-X-receptor (FXR) signaling pathway - cell viability counter screen (AID 743218); further: nearly all actives have a fitted effect of over 45% in size
# Conditions: FXR-bla HEK293T viability, CellTiter-Glo luminescence, 16 h; series mostly up to 62.6 µM; viability change, negative = cytotoxic: at the top concentration
# Source text: U.S. Tox21 Program National Center for Advancing Translational Sciences [NCATS] NIH Chemical Genomics Center [NCGC] U.S. Environmental Protection Agency [EPA] National Institutes of Environmental Health Sciences [NIEHS] National Toxicology Program [NTP] U.S. Food and Drug Administration [FDA] Tox21 Assay Overview: The farnesoid-X-receptor (FXR), a nuclear hormone receptor, is highly expressed in liver, intestine, kidney and adrenal cortex. Natural ligands of FXR are the bile acids (Cholic acid, Chenodeoxy cholic acid etc). FXR is an important regulator of diverse metabolic pathways, including the bile acid homeostasis, lipid and glucose metabolisms. FXR regulates the expression of target genes by binding either as a monomer or as a heterodimer with the retinoid X receptor (RXR). Numerous studies have reported that FXR exerts protective function during cholestasis, diabetes, liver regeneration, and cancer. To identify compounds that activate FXR signaling, GeneBLAzer FXR-UAS-bla HEK 293T cell line (Invitrogen, Carlsbad, CA) containing a beta-lactamase reporter gene under the control of a UAS response element was used to screen the Tox21 10K compound library. The cytotoxicity of the Tox21 compound library against the FXR-bla cell line was tested in parallel by measuring the cell viability using CellTiter-Glo assay in the same wells.
# Tox21 Assay Protocol Summary: FXR-bla cells were dispensed at 5000 cells/5uL/well in 1536-well black wall/clear bottom plates using a Multidrop Combi (Thermo Fisher Scientific, Waltham, MA) dispenser. After the assay plates were incubated at 37 C and 5% CO2 for 5 h, 23 nL of compounds dissolved in DMSO, positive controls or DMSO only was transferred to the assay plate by a Pintool station (Kalypsys, San Diego, CA). The assay plates were incubated at 37C for 16 h. After 1 uL of LiveBLAzerTM B/G FRET substrate was added using a Bioraptr Flying Reagent Dispenser (FRD) workstation (Beckman Coulter, Indianapolis, IN), the plates were incubated at room temperature for 2 h, and fluorescence intensity was measured by an Envision plate reader (PerkinElmer, Shelton, CT). For cell viability readout that measures cytotoxicity, 4uL/well of CellTiter-Glo reagent was added into the assay plates using a Bioraptr FRD. After 30 min incubation at room temperature, the luminescence intensity in the plates was measured using a ViewLux plate reader (PerkinElmer).
# Potency means the concentration at half of the fitted maximal effect.
Compound,"viability change, negative = cytotoxic",Potency
COP(=O)(OC)OC,-0.781% (inactive),
COc1ccc(C=O)cc1,,inactive
CC(C)=CC1C(C(=O)OCc2coc(Cc3ccccc3)c2)C1(C)C (stereo not given),,inactive
CCN(N=O)C(N)=O,6.05% (inactive),
Cc1ccc2c(c1N)C(=O)c1ccccc1C2=O,,inactive
CC(C)NC(C)C,-2.7% (inactive),
Nc1ccncc1,,inactive
CCOC(=S)S,1.63% [at 81.1 µM] (inactive),
COP(=S)(OC)Oc1cc(Cl)c(Cl)cc1Cl,,inactive
Nc1c(Cl)cc([N+](=O)[O-])cc1Cl,,2.75 µM (active)
c1ccc(-c2cccc(-c3ccccc3)c2)cc1,-5.88% [at 81.1 µM] (inactive),
CCN(CC)N=O,,inactive
Brc1ccc(Oc2cc(Br)c(Br)cc2Br)c(Br)c1,-3.55% (inactive),
Cc1cc(C)cc(C)c1,,inactive
C=C(C)[C@H]1Cc2c(ccc3c2O[C@@H]2COc4cc(OC)c(OC)cc4[C@@H]2C3=O)O1,,inactive
O=C(O)CC[N+](=O)[O-],-18.1% (inactive),
Nc1ccc(Cl)c(Cl)c1,18.6% [at 81.1 µM] (inactive),
CCc1cccc(CC)c1N(COC)C(=O)CCl,,inactive
C[C@]12CCC(=O)C[C@@H]1CC[C@@H]1[C@@H]2CC[C@]2(C)[C@@H](O)CC[C@@H]12,-7.23% (inactive),
CCC(=O)O[C@H]1CC[C@H]2[C@@H]3CCC4=CC(=O)CC[C@]4(C)[C@H]3CC[C@]12C,,54.9 µM (active) and inactive

Compound,"viability change, negative = cytotoxic",Potency
CC(C)N(C(=O)SCC(Cl)=C(Cl)Cl)C(C)C,,inactive
CCC(CC)Nc1c([N+](=O)[O-])cc(C)c(C)c1[N+](=O)[O-],,inactive
c1nc[nH]n1,,inactive
O=P(Oc1ccccc1)(Oc1ccccc1)Oc1ccccc1,,inactive
C[C@]12CCC(=O)C(O)=C1CC[C@@H]1[C@@H]2CC[C@]2(C)C(=O)CC[C@@H]12,,inactive
Oc1ccc(-c2ccccc2)cc1,-17.6% (inactive),
CCCCNC(=O)n1c(NC(=O)OC)nc2ccccc21,,inactive
C1=Cc2cccc3cccc1c23,,inactive
Cc1c(COC(=O)[C@@H]2[C@H](/C=C(\Cl)C(F)(F)F)C2(C)C)cccc1-c1ccccc1,-2.41% (inactive),
NC(=S)Nc1ccccc1,,inactive
N#CCCCl,1.98% (inactive),
CC(C)C(=O)OCC(C)(C)C(OC(=O)C(C)C)C(C)C (stereo not given),4.03% (inactive),
CCCCN(CCCC)N=O,29% (inactive),
NNC(N)=S,13.3% (inactive),
CCCCC(CC)COC(=O)Cl (stereo not given),,inactive
CNC(=O)N(C)c1nnc(C(C)(C)C)s1,,inactive
Oc1cc(Cl)ccc1Oc1ccc(Cl)cc1Cl,,42.1 µM (active)
CCC(C)c1ccc(O)cc1 (stereo not given),,inactive
O=C(Nc1ccc(Br)cc1)c1cc(Br)cc(Br)c1O,,3.45 µM (active) and 1.55 µM (active) and 7.5 µM (active)
Nc1ccc(-c2ccccc2)cc1,8.94% [at 81.1 µM] (inactive),
